Outcome and AC50 data for 26 compounds are collected here from PubChem BioAssay (EPA / NIEHS).

Experiment [1] can be described thus: TOX21_p53_BLA_p2_viability: Viability Assessment in the Tox21 HCT-116 p53 Agonism Beta-lactamase Assay, Phase 2 (AID 2283591).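 Further: actives lower the ATP signal meaning cytotoxicity.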 The method, boiled down: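 HCT116 p53-bla cells, 4000/well, dosed after 5 h plating (217-fold dilution of DMSO stocks) and incubated 16 h at 37C. Viability taken as cellular ATP by CellTiter-Glo luminescence after 30 min RT; signal loss marks cytotoxicity.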

The target of experiment [2] is Cellular tumor antigen p53 (Homo sapiens) (UniProt P04637). Nature of the experiment: TOX21_p53_BLA_p2_ratio: Tox21 HCT-116 p53 Agonism Beta-lactamase Assay, Ratio, Phase 2 (AID 2283592). The method, boiled down:
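Cleaved-to-uncleaved substrate ratio (460 vs 530 nm) measured in HCT116 cells with an inducible beta-lactamase reporter linked to p53 activity. Compounds incubated 16 h at 37C before 2 h room-temperature CCF4-AM loading.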

A short description of experiment [3]: TOX21_p53_BLA_p3_viability: Viability Assessment in the Tox21 HCT-116 p53 Agonism Beta-lactamase Assay, Phase 3 (AID 2283593).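 Further: cells exposed to compound for 16 h before reading.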 The method, boiled down:
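HCT116 cells, 4000/well, dosed 5 h after plating by pin transfer (217-fold dilution from DMSO stock) and incubated 16 h at 37C, 5% CO2. Viability read as ATP luminescence with CellTiter-Glo after 30 min at room temperature.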

The nature of experiment [4]: TOX21_p53_BLA_p4_viability: Viability Assessment in the Tox21 HCT-116 p53 Agonism Beta-lactamase Assay, Phase 4 (AID 2283597).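 Further: hits lower the luminescence signal meaning cytotoxicity.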 A digest of the protocol:
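Viability is taken as cellular ATP: after 16 h compound exposure of HCT116 cells and a 2 h room-temperature CCF4-AM substrate step, CellTiter-Glo reagent is added and luminescence is measured 30 min later.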

Experiment [5] deals with Cellular tumor antigen p53 (Homo sapiens) (UniProt P04637). Nature of the experiment: TOX21_p53_BLA_p5_ratio: Tox21 HCT-116 p53 Agonism Beta-lactamase Assay, Ratio, Phase 5 (AID 2283599). The method, boiled down: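 HCT-116 p53-bla cells (4000/well) plated 5 h, dosed with compound (217-fold DMSO dilution) for 16 h at 37 C; CCF4-AM substrate 2 h at room temperature. Activity is the 460/530 nm emission ratio (405 nm excitation), fitted in gain-of-signal direction versus DMSO.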

Experiment [6] can be described thus: TOX21_p53_BLA_p5_viability: Viability Assessment in the Tox21 HCT-116 p53 Agonism Beta-lactamase Assay, Phase 5 (AID 2283600). The method, boiled down: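 Viability is taken from cellular ATP content, measured by luciferase luminescence in the same wells after the beta-lactamase ratio read. Cells are seeded at 4000 per well and exposed to DMSO-dissolved compounds, diluted 217-fold, for 16 h.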

For experiment [7], the target named is Cellular tumor antigen p53 (Homo sapiens) (UniProt P04637). Nature of the experiment: TOX21_p53_BLA_p4_ratio: Tox21 HCT-116 p53 Agonism Beta-lactamase Assay, Ratio, Phase 4 (AID 2283601). The method, boiled down:
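HCT-116 p53 beta-lactamase reporter cells (4000/well) preincubated 5 h, then compound (217-fold dilution of DMSO stock) for 16 h at 37C. CCF4-AM substrate added 2 h at room temperature; 460/530 nm emission ratio fitted upward versus DMSO.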

The target is the same in experiment [8]. Nature of the experiment: TOX21_p53_BLA_p3_ratio: Tox21 HCT-116 p53 Agonism Beta-lactamase Assay, Ratio, Phase 3 (AID 2283596). The method, boiled down: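 Cells were seeded at 4000/well, rested 5 h at 37C, then dosed with DMSO compound solutions (217-fold dilution) for 16 h. CCF4-AM substrate was loaded for 2 h at room temperature, and the 460/530 nm emission ratio was fitted for gain of signal versus DMSO.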

The next experiment concerns the target PGR (gene 5241) (UniProt P06401). Nature of the experiment: TOX21_PR_BLA_Followup_Antagonist_ratio: Tox21 HEK293 Progesterone Receptor (PR) Antagonism Beta-lactamase Follow-Up Assay, Ratio (AID 2283934). The method, boiled down: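 Read-out: blue/green beta-lactamase FRET ratio (cleaved ch2 over uncleaved ch1), fitted relative to DMSO baseline. Cells: PR-UAS-bla HEK293T, GAL4-UAS reporter, stimulated with 1 nM R5020 final; 16 hr compound exposure, 37C.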

A short description of experiment [9]: TOX21_PR_BLA_Followup_Agonist_viability: Viability Assessment in the Tox21 HEK293 Progesterone Receptor (PR) Agonism Beta-lactamase Follow-Up Assay (AID 2283935).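 Further: signal loss means lower viability so actives are cytotoxic.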 A digest of the protocol:
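Luminescent ATP quantitation (CellTiter-Glo, 30 min, room temperature) in the same wells as the beta-lactamase read, on PR-UAS-bla HEK293T cells exposed to compound for 16 hr at 37C in 2% charcoal-stripped serum.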

Experiment [10] can be described thus: TOX21_PR_BLA_Followup_Antagonist_viability: Viability Assessment in the Tox21 HEK293 Progesterone Receptor (PR) Antagonism Beta-lactamase Follow-Up Assay (AID 2283936).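 Further: cells exposed to compound with R5020 agonist for 16 h; hits lower the luminescence signal meaning cytotoxicity.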 A digest of the protocol: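 PR-UAS-bla HEK293T cells in medium with 2% charcoal-stripped FBS were treated with compounds plus R5020 for 16 hr at 37C. After the beta-lactamase read, CellTiter-Glo was added to the same wells and luminescence read after 30 min at room temperature.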

Experiment [11] can be described thus: TOX21_PR_LUC_Followup_Agonist_viability: Viability Assessment in the Tox21 HEK293 Progesterone Receptor (PR) Agonism Luciferase Follow-Up Assay (AID 2283941).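 Further: loss of signal means cytotoxicity so actives lower viability.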 The method, boiled down: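 Cytotoxicity counter-screen: ATP content by CellTiter-Glo luminescence, loss of signal = reduced viability. HEK293-PR-A-luc, 3,000 cells/well, compound exposure 16 h, 37C.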

Records with an inconclusive call do not appear. Calls of active or inactive are those of the source. How the source made its calls: active means hit-call score of the fitted dose curve at least 0.9, where 1 is the maximum; inconclusive means response in the unintended direction; inactive means score below 0.9.

Sequence of Cellular tumor antigen p53 (Homo sapiens) (P04637 whole entry, looked up): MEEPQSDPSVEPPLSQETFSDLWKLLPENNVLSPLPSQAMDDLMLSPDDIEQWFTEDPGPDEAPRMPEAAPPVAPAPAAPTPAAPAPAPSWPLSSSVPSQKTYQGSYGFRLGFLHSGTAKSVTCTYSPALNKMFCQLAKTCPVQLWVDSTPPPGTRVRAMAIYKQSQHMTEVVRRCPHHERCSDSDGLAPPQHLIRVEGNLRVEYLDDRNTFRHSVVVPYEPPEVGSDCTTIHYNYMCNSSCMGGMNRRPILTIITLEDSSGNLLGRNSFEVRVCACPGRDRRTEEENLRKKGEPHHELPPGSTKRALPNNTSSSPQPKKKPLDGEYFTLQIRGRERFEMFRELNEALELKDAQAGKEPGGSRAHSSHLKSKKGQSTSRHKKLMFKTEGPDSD
Sequence of PGR (gene 5241) (P06401 whole entry, looked up, the tested form may be a part): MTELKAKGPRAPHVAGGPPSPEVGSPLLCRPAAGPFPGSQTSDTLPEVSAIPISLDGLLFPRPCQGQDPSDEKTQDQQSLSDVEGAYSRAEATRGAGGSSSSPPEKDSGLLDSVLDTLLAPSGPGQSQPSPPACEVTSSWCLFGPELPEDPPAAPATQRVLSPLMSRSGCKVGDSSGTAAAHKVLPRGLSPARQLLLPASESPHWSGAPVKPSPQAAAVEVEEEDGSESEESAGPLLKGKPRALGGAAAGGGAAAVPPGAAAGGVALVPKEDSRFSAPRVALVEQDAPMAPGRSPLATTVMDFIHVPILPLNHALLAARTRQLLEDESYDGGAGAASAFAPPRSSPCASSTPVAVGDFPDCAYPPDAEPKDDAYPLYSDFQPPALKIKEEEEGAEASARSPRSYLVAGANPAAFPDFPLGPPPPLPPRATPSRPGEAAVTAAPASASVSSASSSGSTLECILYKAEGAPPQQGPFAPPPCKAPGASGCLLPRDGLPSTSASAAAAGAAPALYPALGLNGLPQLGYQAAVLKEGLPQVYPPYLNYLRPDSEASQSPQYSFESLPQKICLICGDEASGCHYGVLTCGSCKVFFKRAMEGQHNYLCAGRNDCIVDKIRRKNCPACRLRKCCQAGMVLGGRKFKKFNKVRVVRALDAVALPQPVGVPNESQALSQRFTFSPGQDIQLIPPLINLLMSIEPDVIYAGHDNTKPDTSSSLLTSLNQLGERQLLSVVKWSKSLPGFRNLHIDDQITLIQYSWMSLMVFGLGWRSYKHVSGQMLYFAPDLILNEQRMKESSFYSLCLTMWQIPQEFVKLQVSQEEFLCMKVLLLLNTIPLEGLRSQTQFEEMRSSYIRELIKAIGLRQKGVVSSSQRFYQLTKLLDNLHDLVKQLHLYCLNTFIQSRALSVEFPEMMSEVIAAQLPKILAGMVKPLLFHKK

In the case of `CC(=O)OCC(=O)[C@H]1CC[C@H]2[C@@H]3CC[C@H]4C[C@H](O)CC[C@]4(C)[C@H]3C(=O)C[C@]12C`, the call in experiment [1], in experiment [2], in experiment [3], in experiment [4], in [5] and in experiment [6] was inactive. Moreover, in experiment [7], the outcome was inactive.
On to `CCN(CC)CCOC(=O)C(O)(c1ccccc1)c1ccccc1`, for which the compound was called inactive in experiment [1], in [2], in [3], in experiment [5] and in experiment [6].
In the case of `CCC(=O)O[C@](Cc1ccccc1)(c1ccccc1)[C@H](C)CN(C)C`, the call in experiment [1], in experiment [2], in experiment [3], in [4], in experiment [5] and in experiment [7] was inactive.
On to `FC(F)OC(F)(F)C(F)Cl` (stereo not drawn), for which the compound was classed as inactive in experiment [1], in experiment [2], in [3], in [8] and in [7].
`CC(=O)OC1(c2ccccc2)CCN(CCc2ccccc2)CC1`: the compound was called inactive in experiment [1], in experiment [2], in [3], in experiment [4] and in experiment [7].
For the compound `CCCC(Cn1cncn1)c1ccc(Cl)cc1Cl` (stereo not drawn), the result in experiment [1], in experiment [3], in experiment [4], in experiment [5] and in experiment [6] was inactive. For the same compound, the AC50 (in general, the midpoint of the concentration-response curve, whichever way the signal moves) in experiment [2] is 75.6 µM (active); in experiment [7], 75.2 µM (active).
`CCOP(=S)(OCC)Oc1cc(C)nc(N(CC)CC)n1`: the compound was classed as inactive in experiment [1], in experiment [2], in experiment [3], in [4], in [6] and in [7].
Turning to `CCCC[P+](CC)(CCCC)CCCC` (tested in a mixture with another compound), the result in experiment [1], in experiment [2], in [3], in experiment [4], in [5] and in experiment [6] was inactive. In addition, the result in experiment [7] was inactive.
In the case of `CCN(CC)C(=O)[C@@H]1C=C2c3cccc4[nH]cc(c34)C[C@H]2N(C)C1`, the compound was classed as inactive in experiment [1], in experiment [2], in experiment [3], in experiment [4], in experiment [5] and in [6]. Further, in experiment [7], the result was inactive.
Turning to `CC(C)(O)[C@@H]1[C@H]2OC(=O)[C@@H]1[C@]1(O)C[C@H]3O[C@]34C(=O)O[C@H]2[C@]14C` (tested in a mixture with another compound), the compound was called inactive in experiment [1], in experiment [2], in experiment [3], in [4], in experiment [5] and in experiment [7].
As to `OC(c1ccccc1)(c1ccccc1)C1CN2CCC1CC2` (stereo not drawn), the compound was called inactive in experiment [1], in [2], in experiment [3], in experiment [4], in experiment [5] and in experiment [6]. The result in experiment [7] was inactive.
As to `O=C(O)CBr`, the compound was classed as inactive in experiment [1], in experiment [2], in experiment [3], in experiment [4], in [5] and in experiment [6]. Also, in [7], the result was inactive.
On to `CC(=O)[C@H]1CC[C@H]2[C@@H]3CC[C@H]4C[C@](C)(O)CC[C@]4(C)[C@H]3CC[C@]12C`, for which the call in experiment [1], in [2], in experiment [3], in experiment [4], in experiment [5] and in [7] was inactive.
For `c1ccc(C2CC2)c(OCC2=NCCN2)c1`, the outcome in experiment [1], in [2], in [3], in experiment [4], in [5] and in experiment [6] was inactive. In addition, the result in [7] was inactive.
Regarding `CCOP(=S)(OCC)Oc1cc(-c2ccccc2)on1`, the result in [1], in experiment [2], in experiment [3], in experiment [4] and in experiment [5] was inactive.
For the compound `COc1cc(CC(C)N)c(OC)cc1Br` (stereo not drawn), the compound was called inactive in experiment [1], in experiment [2], in experiment [3], in experiment [4], in experiment [5] and in [6]. Further, the result in experiment [7] was inactive.
In the case of `CCc1cc(OC)c(C[C@@H](C)N)cc1OC`, the result in experiment [1], in experiment [2], in [3], in experiment [4], in experiment [5] and in [7] was inactive.
Turning to `Clc1c(Cl)c(Cl)c(Cl)c(Cl)c1Cl`, the outcome in experiment [1], in experiment [2], in [3], in experiment [4], in [6] and in experiment [7] was inactive.
In the case of `O=C1c2ccccc2C(=O)c2ccccc21`, the outcome in experiment [1], in experiment [2], in experiment [3], in [4], in experiment [6] and in experiment [7] was inactive.
With `c1ccc2c(c1)[nH]c1cnccc12`, the outcome in [1], in experiment [2], in experiment [3], in experiment [4], in experiment [5] and in experiment [6] was inactive. Also, the result in experiment [7] was inactive.
As to `CC(C)(C)NCC(O)c1cc(Cl)c(N)c(Cl)c1` (stereo not drawn), the call in experiment [1], in experiment [2], in experiment [3], in experiment [8] and in [7] was inactive.
With `C[C@]12CC[C@H]3[C@@H](CCC4=CC(=O)CC[C@@H]43)[C@@H]1CC[C@@H]2O`, the outcome (in [1]; in experiment [2]; in experiment [3]; in [4]; in experiment [5]; with PGR (gene 5241)) was inactive. Besides, the compound was classed as inactive in [9], in [10] and in [11].
As for `COC(=O)C(C)N(C(=O)c1ccco1)c1c(C)cccc1C` (stereo not drawn), the outcome in experiment [1], in experiment [2], in experiment [3], in [4] and in experiment [5] was inactive.
`CN1[C@@H]2CC[C@H]1CC(OC(=O)c1cc(Cl)cc(Cl)c1)C2` (stereo partly drawn): the call in experiment [1], in [2], in experiment [3], in experiment [4], in [5] and in [6] was inactive. The result in experiment [7] was inactive.
For the compound `O=C(NCc1cccnc1)Nc1ccc([N+](=O)[O-])cc1`, the compound was classed as inactive in experiment [1], in experiment [2], in experiment [3], in [4] and in experiment [5].
On to `CC(C)(C)NCC(O)c1cc(Cl)c(N)c(C(F)(F)F)c1` (stereo not drawn), for which the call in experiment [1], in experiment [2], in experiment [3], in [4], in experiment [5] and in experiment [6] was inactive. The outcome in experiment [7] was inactive.
